Measurements from PubChem BioAssay.
Values without a mark were called inactive. Active and inactive are the calls of the source. Cut-off read from the data, not from the text of the source, unless noted: active = inhibition above about 25%; inactive = the rest.

How the values were obtained:
[1] = molecular target: Nuclear receptor coactivator 3 (Homo sapiens) (UniProt Q9Y6Q9); assay: SRC3 coactivator transcriptional activity inhibitors, confirmation, cell-based, luminescence, quadruplicate (AID 588792;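 active = mean inhibition over 43.08%, the solvent-only control mean plus 3 SD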;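 note: 0% = DMSO treated cells and 100% = gossypol at 36 µM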); conditions: HEK293 GAL4-SRC3 luciferase reporter, at 3.6 µM, active compounds read high
Nuclear receptor coactivator 3 (Homo sapiens), sequence (Q9Y6Q9 whole entry, looked up, the tested form may be a part): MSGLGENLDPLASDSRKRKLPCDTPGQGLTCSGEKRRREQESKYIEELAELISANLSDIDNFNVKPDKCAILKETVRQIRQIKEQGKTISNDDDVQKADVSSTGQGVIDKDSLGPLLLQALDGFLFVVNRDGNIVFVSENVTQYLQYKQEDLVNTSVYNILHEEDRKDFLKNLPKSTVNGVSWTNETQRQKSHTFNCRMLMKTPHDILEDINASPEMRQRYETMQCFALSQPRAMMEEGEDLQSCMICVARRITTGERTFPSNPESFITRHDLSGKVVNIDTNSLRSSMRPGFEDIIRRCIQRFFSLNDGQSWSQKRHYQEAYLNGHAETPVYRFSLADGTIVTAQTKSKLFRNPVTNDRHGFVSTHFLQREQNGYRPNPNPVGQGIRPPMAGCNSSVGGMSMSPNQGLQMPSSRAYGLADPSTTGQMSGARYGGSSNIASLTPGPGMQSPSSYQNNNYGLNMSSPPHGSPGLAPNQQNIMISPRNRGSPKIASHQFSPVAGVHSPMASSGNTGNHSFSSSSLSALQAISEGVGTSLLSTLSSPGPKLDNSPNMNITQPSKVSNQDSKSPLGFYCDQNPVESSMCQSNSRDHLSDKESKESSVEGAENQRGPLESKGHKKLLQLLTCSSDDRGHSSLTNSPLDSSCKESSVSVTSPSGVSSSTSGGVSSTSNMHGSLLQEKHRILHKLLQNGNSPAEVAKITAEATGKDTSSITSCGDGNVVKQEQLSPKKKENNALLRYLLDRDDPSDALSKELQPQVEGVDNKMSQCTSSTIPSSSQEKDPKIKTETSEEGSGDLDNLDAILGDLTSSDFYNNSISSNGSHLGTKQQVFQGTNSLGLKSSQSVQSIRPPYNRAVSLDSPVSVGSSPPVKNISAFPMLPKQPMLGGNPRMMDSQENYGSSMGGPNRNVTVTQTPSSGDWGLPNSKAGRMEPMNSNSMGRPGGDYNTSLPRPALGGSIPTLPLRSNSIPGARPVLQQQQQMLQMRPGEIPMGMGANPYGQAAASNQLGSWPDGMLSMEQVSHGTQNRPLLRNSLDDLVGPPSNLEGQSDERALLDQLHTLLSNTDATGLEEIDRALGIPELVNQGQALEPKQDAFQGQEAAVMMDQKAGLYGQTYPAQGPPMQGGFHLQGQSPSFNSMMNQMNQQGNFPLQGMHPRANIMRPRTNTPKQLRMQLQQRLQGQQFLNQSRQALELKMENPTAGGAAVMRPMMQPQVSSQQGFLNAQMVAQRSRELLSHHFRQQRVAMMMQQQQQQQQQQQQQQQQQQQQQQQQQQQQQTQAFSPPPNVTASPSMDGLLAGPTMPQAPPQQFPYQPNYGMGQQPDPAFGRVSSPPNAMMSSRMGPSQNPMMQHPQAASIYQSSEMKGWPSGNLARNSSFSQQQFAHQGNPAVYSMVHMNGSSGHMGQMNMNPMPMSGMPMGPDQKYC

[2] = tested on: transactivating tegument protein VP16 (Human herpesvirus 1), Gal4-VP16 luciferase reporter; assay: VP16 transactivation inhibitors, counter-screen for SRC3 inhibitor project, cell-based, luminescence, high throughput (AID 588794; in the data active = inhibition above about 30%); conditions: mammalian cells, VP16-driven luciferase reporter luminescence; at 3.6 µM; active compounds read high
[3] = molecular target: Nuclear receptor coactivator 1 (Homo sapiens) (UniProt Q15788); assay: SRC1 coactivator transcriptional activity inhibitors, confirmation, cell-based, luminescence, quadruplicate (AID 588820;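 active = mean inhibition above 46.68%, the untreated control wells mean plus 3 SD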;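 note: 0% = DMSO wells and 100% = gossypol 36 µM treated wells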); conditions: HEK293 GAL4-SRC1 luciferase reporter, at 3.6 µM, active compounds read high
Nuclear receptor coactivator 1 (Homo sapiens), sequence (Q15788 whole entry, looked up, the tested form may be a part): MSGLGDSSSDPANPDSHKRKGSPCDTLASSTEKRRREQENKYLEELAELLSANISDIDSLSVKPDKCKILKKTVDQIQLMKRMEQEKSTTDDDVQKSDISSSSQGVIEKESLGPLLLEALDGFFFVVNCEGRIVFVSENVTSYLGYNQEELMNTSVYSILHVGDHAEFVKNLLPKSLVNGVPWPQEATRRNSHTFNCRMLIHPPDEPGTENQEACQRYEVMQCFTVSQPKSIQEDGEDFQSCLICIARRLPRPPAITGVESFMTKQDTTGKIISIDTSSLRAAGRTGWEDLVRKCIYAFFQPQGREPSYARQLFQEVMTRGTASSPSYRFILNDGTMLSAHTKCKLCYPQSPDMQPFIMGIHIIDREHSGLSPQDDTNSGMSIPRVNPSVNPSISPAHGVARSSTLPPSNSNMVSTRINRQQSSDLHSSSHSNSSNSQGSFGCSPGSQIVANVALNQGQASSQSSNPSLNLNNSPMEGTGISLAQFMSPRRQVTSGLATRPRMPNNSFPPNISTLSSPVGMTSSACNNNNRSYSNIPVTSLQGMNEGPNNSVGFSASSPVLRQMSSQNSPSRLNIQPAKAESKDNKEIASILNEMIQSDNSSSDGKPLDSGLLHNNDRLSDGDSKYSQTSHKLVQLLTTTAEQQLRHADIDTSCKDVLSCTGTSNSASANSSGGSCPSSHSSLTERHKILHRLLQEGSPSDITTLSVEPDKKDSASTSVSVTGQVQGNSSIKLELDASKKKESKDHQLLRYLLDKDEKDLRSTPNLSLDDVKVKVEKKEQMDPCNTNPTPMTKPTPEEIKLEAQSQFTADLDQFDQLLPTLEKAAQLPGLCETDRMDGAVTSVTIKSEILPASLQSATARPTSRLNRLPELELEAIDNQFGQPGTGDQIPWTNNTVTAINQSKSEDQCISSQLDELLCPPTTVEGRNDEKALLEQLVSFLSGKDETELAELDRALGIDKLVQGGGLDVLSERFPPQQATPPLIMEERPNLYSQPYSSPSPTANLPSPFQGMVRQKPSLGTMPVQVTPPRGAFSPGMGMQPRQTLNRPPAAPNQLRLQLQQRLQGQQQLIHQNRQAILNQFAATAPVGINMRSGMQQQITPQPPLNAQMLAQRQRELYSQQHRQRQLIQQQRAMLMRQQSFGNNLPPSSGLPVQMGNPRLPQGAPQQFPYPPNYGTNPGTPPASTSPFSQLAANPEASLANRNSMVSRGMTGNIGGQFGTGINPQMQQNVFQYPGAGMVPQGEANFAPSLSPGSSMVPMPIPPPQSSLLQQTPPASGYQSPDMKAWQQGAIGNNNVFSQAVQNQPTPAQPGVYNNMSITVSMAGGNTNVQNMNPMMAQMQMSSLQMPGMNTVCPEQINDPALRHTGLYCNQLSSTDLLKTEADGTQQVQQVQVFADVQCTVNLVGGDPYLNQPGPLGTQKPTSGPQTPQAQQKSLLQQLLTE

[4] = VP16 transactivation inhibitors, counter-screen for SRC1 inhibitor project, cell-based, luminescence, high throughput (AID 588824); conditions: cell-based VP16 transactivation luciferase luminescence; at 3.6 µM; active compounds read high
[5] = tested on: transactivating tegument protein VP16 (Human herpesvirus 1); assay: VP16 transactivation reporter inhibitors, counter-screen for SRC2 inhibitor project, cell-based, luminescence, single concentration (AID 652007; in the data active = inhibition above about 36%); conditions: cell-based VP16 transactivation luciferase reporter, at 8.9 µM, active compounds read high
[6] = molecular target: Nuclear receptor coactivator 2 (Homo sapiens) (UniProt Q15596); assay: SRC2 coactivator transcriptional activity inhibitors, confirmation, cell-based, luminescence, HEK293, triplicate (AID 652008;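 active = mean inhibition above 46.5%, the solvent-only control mean plus 3 SD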;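 note: 0% = DMSO-treated cells and 100% = Gossypol at 36 µM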); conditions: HEK293 GAL4-SRC2 luciferase reporter, at 8.9 µM, active compounds read high
Nuclear receptor coactivator 2 (Homo sapiens), sequence (Q15596 whole entry, looked up, the tested form may be a part): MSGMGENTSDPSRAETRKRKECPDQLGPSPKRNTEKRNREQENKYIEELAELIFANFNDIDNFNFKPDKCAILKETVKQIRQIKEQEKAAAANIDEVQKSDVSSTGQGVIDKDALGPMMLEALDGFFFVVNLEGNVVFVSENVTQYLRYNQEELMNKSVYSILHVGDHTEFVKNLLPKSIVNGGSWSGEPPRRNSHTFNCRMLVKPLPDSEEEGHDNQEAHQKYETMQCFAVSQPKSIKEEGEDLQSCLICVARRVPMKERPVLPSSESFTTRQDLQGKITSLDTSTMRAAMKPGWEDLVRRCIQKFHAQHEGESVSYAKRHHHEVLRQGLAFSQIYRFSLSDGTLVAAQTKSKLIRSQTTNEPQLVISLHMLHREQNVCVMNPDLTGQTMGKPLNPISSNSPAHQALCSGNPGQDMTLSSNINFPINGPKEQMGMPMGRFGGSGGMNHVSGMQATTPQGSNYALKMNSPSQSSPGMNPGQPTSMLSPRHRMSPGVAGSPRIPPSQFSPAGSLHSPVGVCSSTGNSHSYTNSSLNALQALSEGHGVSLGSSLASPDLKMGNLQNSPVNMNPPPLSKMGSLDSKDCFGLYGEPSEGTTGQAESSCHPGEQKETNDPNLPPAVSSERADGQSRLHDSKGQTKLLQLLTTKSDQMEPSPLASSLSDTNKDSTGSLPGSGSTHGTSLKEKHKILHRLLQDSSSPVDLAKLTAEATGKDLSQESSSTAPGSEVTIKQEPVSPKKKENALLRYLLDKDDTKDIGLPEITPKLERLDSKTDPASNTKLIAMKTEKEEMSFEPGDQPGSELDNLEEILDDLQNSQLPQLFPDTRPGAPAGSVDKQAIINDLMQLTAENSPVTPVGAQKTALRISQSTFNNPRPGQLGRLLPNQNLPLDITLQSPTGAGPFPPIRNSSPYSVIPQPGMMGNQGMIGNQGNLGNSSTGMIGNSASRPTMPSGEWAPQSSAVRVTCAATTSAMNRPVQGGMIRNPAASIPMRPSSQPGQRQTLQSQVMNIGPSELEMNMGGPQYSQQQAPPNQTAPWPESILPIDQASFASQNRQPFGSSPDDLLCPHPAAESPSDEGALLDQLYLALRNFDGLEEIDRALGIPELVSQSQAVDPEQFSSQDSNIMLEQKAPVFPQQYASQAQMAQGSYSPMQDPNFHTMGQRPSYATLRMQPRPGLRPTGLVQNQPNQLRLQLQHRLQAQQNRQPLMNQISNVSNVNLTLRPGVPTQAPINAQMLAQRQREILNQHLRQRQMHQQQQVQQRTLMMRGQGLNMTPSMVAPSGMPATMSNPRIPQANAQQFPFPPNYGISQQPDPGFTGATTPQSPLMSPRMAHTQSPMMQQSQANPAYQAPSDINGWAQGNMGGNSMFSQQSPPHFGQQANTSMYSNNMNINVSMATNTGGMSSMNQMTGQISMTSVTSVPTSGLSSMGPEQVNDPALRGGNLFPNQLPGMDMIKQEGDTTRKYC

Compound | inhibition [1] | inhibition [2] | inhibition [3] | inhibition [4] | inhibition [5] | inhibition [6]
COc1ccccc1/C=C/C(=O)c1c2c(c(C)[nH]c1=O)CCCC2 | 46.6% (active) | 49.9% (active) | 59% (active) | 44.1% (active) | 34.1% | 39%
CC(=O)c1ccc(-n2c(C)c(C(C)=O)c3cc(O)ccc32)cc1 | 63% (active) | 45.6% (active) | 45.9% | 46.7% (active) | 2.74% | 54.7% (active)
Cc1c([N+](=O)[O-])c2ccc(O)cc2n1-c1ccccc1 | 53.5% (active) | 31.6% (active) | 55.4% (active) | 30.1% (active) | 2.8% | 35.8%
Nc1ccc(-c2nc3c(Cl)cc(N)cc3[nH]2)cc1 | 18.7% | -18.4% | -18.9% | -17.4% | 28.1% | 71.7% (active)
CC1=C(C(=O)OCc2ccc3c(c2)OCO3)C(c2cccc([N+](=O)[O-])c2)NC(=O)N1 (stereo not given) | 64.6% (active) | 42.2% (active) | 65.7% (active) | 37.3% (active) | -0.72% | 51.9% (active)
CCc1cc(-c2[nH]ncc2-c2ccc3c(c2)OCO3)c(O)cc1O | 59.9% (active) | 34.5% (active) | 27.7% | 39.8% (active) | 30.3% | 18.2%
Cc1nc2sc(C(N)=O)c(N)c2c2c1CCCC2 | 79.4% (active) | 47.5% (active) | 69% (active) | 51% (active) | 6.77% | 61.5% (active)
CCCC(=O)N1CCN(c2ccc(NC(=O)c3cc4ccccc4o3)cc2Cl)CC1 | -3.22% | 5.64% | -6.77% | 6.71% | 35.5% (active) | 27.2%
Cn1nnnc1Sc1ncnc2scc(-c3cccc(Br)c3)c12 | 31.4% | 43.7% (active) | 43.3% | 47.5% (active) | 9.2% | 55.7% (active)
c1cc(-c2nnc3sc(C4CCCCC4)nn23)ccn1 | 62.6% (active) | 37.2% (active) | 58.2% (active) | 51% (active) | 0.17% | 35.7%
